# Source: PubChem
# BoNT-F LC inh: BoNT/F light chain protease inhibitors, primary screen, biochemical, flow cytometry, MLPCN library; AID 588497, 2011; 0.22% of 360,000 active; Botulinum neurotoxin type F light chain protease (Clostridium botulinum); inhibition, % at 10 µM; Multiplex microsphere protease cleavage assay; in the data active means inhibition above about 35%, passing the limit was not always enough; inconclusive means no clear call, values can overlap the other calls
# FBA Mtb inh: Mtb FBA enzyme inhibitors, primary screen, biochemical, fluorescence, strain H37Rv. Fructose-bisphosphate aldolase (Mycobacterium tuberculosis (strain ATCC 25618 / H37Rv)), …. purified M. tuberculosis FBA, fluorescence read-out. inhibition, % at 1 µM. AID 588726, 2011. 2.3% of 360,000 active; in the data active means inhibition above about 27%
# BoNT A protease: BoNT/A light chain protease inhibitors, primary screen, biochemical, flow cytometry, MLPCN library; Botulinum neurotoxin type A light chain protease (Clostridium botulinum A str. ATCC 3502); multiplex microsphere protease substrate cleavage; inhibition, % at 10 µM; 0.17% of 360,000 active; AID 588499, 2011
# GDH-TPI inh: GDH-TPI coupling enzyme inhibitors, primary screen, artefact control for M. tuberculosis FBA inhibitor project, biochemical, absorbance, full deck. 1.2% of 360,000 active. inhibition, % at 4.8 µM. GDH-TPI coupled enzyme counterscreen, NADH absorbance. AID 588335, 2011; in the data active means inhibition above about 30%
# Anthrax LF inh2: Bacillus anthracis LF protease inhibitors, primary screen, biochemical, multiplex microsphere, MLPCN library; Lethal factor (Bacillus anthracis), P15917; multiplex microsphere protease cleavage assay; inhibition, % at 10 µM; 0.12% of 360,000 active; AID 588501, 2011
# Bead autofluor: counter-screen for toxin protease inhibitors: compound fluorescence | compound autofluorescence counterscreen, microsphere flow cytometry; stronger effect = higher value | fluorescence intensity (test concentration not listed) | 3.1% of 360,000 active; in the data active means fluorescence intensity above about 16000; inconclusive means no clear call, values can overlap the other calls
# A number is an active result; – = inactive; ? = inconclusive; · = not tested or not shown; + = active, no number. This is a sample that favours compounds with a hit; in the whole collection about 6.7% have one here. Unless noted, no stated cut-off is given here; in the data, active means inhibition above about 30%; inconclusive means no clear call, values can overlap the other calls; inactive means below that.
SMILES,BoNT-F LC inh,FBA Mtb inh,BoNT A protease,GDH-TPI inh,Anthrax LF inh2,Bead autofluor
O=C(N/N=C/c1cccnc1)c1ccccc1NS(=O)(=O)c1cccs1,–,–,–,–,–,–
O=C1C2C3C=CC(C3)C2C(=O)N1c1n[nH]c(-c2ccccc2)n1 (stereo unspecified),–,–,–,–,–,23080
COc1cccc(/C=N/NC(=O)c2[nH]c(C)c(C(=O)N/N=C/c3cccc(OC)c3O)c2C)c1O,–,–,–,43.4,–,–
Cc1ccc(S(=O)(=O)Nc2ccc(Nc3nccn4c(-c5ccc6ccccc6c5)cnc34)cc2)cc1,–,–,–,32,–,–
Cc1ccc2oc(=O)c3cc(C(=O)NCCN4CCc5ccccc5C4)sc3c2c1,–,–,–,–,–,–
O=C(CSc1nnc(-c2ccncc2)n1Cc1ccco1)N1c2ccccc2Sc2ccc(Cl)cc21,–,–,–,–,–,–
CC(C)(C)c1ccc(C(=O)N/C(=C\c2ccco2)C(=O)Nc2ccccc2C(=O)O)cc1,–,–,–,–,–,–
CC(C)=CC(=O)Nc1ccccc1Br,–,–,–,–,–,17220
CN(C)c1ccc(-c2ccc3oc(-c4ccsc4)cc(=O)c3c2)cn1,–,–,–,–,–,–
NNc1nc(-c2ccccc2)cc(-c2ccccc2)n1,–,–,–,–,–,–
CCOC(=O)N1CCC(N2C(=O)c3ccccc3C2Nc2ccc3c(C)cc(=O)oc3c2)CC1 (stereo unspecified),–,+,–,–,–,–
CCOc1ccccc1C1C2=C(COC2=O)Nc2cc3c(cc21)OCO3 (stereo unspecified),–,–,–,–,–,–
COc1ccccc1NC(=S)NCc1ccc2c(c1)cc(C)n2C,–,–,33.4,–,–,–
CCOC(=O)/C(C(N)=NCC(C)C)=C(/O)c1ccccc1,–,–,–,–,–,–
Cc1ccc(-c2cc3nc(C)cc(NCc4ccco4)n3n2)cc1,–,–,–,–,–,16495
CCn1c(=NC(=O)c2ccco2)sc2cccc(F)c21,–,–,–,51.2,–,–
CN(C)CC#CCC(O)(c1ccccc1)C1CCCC1 (stereo unspecified),–,–,–,–,–,23845
Clc1ccc(-c2cn3cc(Cl)ccc3n2)cc1,–,–,–,–,–,–
CN(C)S(=O)(=O)N1CCN(C(=O)c2ccccc2)CC1,–,–,–,–,–,–
COc1ccc(N2CCN(C(c3cc4cc(C)ccc4[nH]c3=O)c3nnnn3Cc3ccccc3)CC2)cc1 (stereo unspecified),–,–,–,–,–,20480
C=CCNC(=O)/C(=C\C=C\c1ccccc1)NC(=O)c1ccccc1Cl,–,–,–,31.3,–,–
Cc1cccc(Nc2nc(C)cc(C)n2)c1,–,–,–,–,–,–
Cc1ccc(OCC(=O)NC(C)c2ccccc2)cc1 (stereo unspecified),–,–,–,–,–,–
C=CCn1c(N)c(C(=O)OCCC)c2nc3ccccc3nc21,–,175,–,–,–,–
COc1ccc(NC(=S)NCc2ccc3c(c2)cc(C)n3C)cc1,–,–,–,–,–,–
SMILES,BoNT-F LC inh,FBA Mtb inh,BoNT A protease,GDH-TPI inh,Anthrax LF inh2,Bead autofluor
Cc1nc2c(=O)n(C)c(=O)[nH]c2n1Cc1ccccc1,–,–,–,–,–,–
O=C(CN1CCCC1)Nc1ccc(OCc2ccccc2)cc1,–,–,–,–,–,–
CCc1ccc(C(C)NC(=O)/C=C/c2ccc(Br)cc2)cc1 (stereo unspecified),–,–,–,–,–,22674
Cc1cc(C)n(C(=O)c2ccc([N+](=O)[O-])cc2N)n1,–,–,–,–,–,–
CCn1c(CN2c3ccccc3Sc3ccccc32)n[nH]c1=S,–,–,–,–,–,–
COc1ccc(C)cc1NC(=O)CC(O)(C(F)(F)F)C(F)(F)F,–,–,–,–,–,?
C=CCOc1ccc(/C=N/N2C(=O)C(CC(=O)Nc3ccc(F)cc3F)SC2=NC)cc1 (stereo unspecified),–,–,–,–,–,–
CCCc1cc(=O)oc2c3c(cc(OCC(=O)NCCN4CCOCC4)c12)OC(C)(C)CC3,–,180,–,–,–,–
N#Cc1cc(-c2ccccc2)nc(NN)n1,?,–,–,32.0,–,–
O=C(O)c1ccc(-n2nncc2-c2ccco2)cc1,–,–,–,–,–,–
c1ccc(Cn2c(-c3ccccc3)c[n+]3c2SCCC3)cc1,·,–,·,–,·,·
CNC(=O)c1ccsc1NC(=O)CS(=O)(=O)c1ccc(F)cc1,–,–,–,–,–,–
[O-]/C(=C(\C(=S)NCc1ccc2c(c1)OCO2)[n+]1ccccc1)c1ccc(Cl)s1,–,–,–,–,–,–
COc1cccc(/C=N/NC(=O)c2ccc(=O)[nH]n2)c1O,–,–,–,31.2,–,–
COc1ccc(/C=N/NC2=NS(=O)(=O)c3ccccc32)cc1OC(C)=O,–,–,–,32.4,–,–
CS(=O)(=O)c1ccc(N2CCN(S(=O)(=O)c3cccs3)CC2)c([N+](=O)[O-])c1,?,–,–,–,–,?
COC(=O)[C@]1(CC(C)C)N[C@H](c2ccc(-c3ccc(OC)cc3)cc2)[C@@H]2C(=O)N(C)C(=O)[C@@H]21,–,132,–,–,–,–
CCOC(=O)c1[nH]c2ccccc2c1NC(=O)c1nonc1C,–,–,?,–,–,21361
COc1ccccc1-c1cc(C(=O)Nc2cc(C)nn2-c2ccccc2)no1,–,–,–,–,–,20928
Cn1cccc1/C=N/NC(=O)c1ccncc1,–,–,–,35.4,–,–
O=C(CN1CCN(CCN2C(=O)c3cccc4cccc(c34)C2=O)CC1)c1ccc(F)cc1,–,–,–,–,–,22837
O=C(O)c1cnc(N2CCOCC2)nc1,–,–,–,–,–,–
COc1cccc(-c2cc(C(=O)NCCc3ccccc3)no2)c1,–,–,–,–,–,21462
CCOC(=O)C1CCN(C(=O)CCc2c(C)nc3ncnn3c2C)CC1,–,–,–,–,–,–
C=CCN1C=CC(=O)[C@@H](OC(=O)Nc2ccc(Br)cc2)[C@H]1c1ccccc1Br,–,–,–,33.3,–,–
CCOC(=O)c1c(NC(=O)c2ccccc2C)sc2c1CC(C)(C)OC2,–,–,–,–,–,–
O=C(c1cccs1)N1CCN(S(=O)(=O)c2ccccc2)CC1,–,–,–,–,–,16321
CCC(C)n1c(SCC(=O)Nc2ccccc2C(F)(F)F)nc2ccsc2c1=O (stereo unspecified),–,–,–,–,–,21867
CN(Cc1ccc2nonc2c1)Cc1nc(Cc2cccc(F)c2)no1,–,–,–,–,–,–
